Measured values taken from PubChem BioAssay (Tox21).
Several values for one entry are separate records, joined by “and”; a condition that tells them apart may be missing. Equal values may be shown once. Records with an inconclusive call do not appear. A call without a number means that no potency is given here. Some compounds were tested as several samples or in several runs, with calls that do not always agree. Activity calls are given as the source filed them. Unless noted, calls follow the shape of the dose curve; as a rule, active = well fitted curve in the direction sought with a large enough effect in the repeat runs; inconclusive = weak or mixed curves; inactive = no such curve, though single readings can be large; an effect the other way counts as inactive or inconclusive.

Columns and labels:
[1] = qHTS assay to identify small molecule agonists of the peroxisome proliferator-activated receptor delta (PPARd) signaling pathway - cell viability counter screen (AID 743211); also: nearly all actives have a fitted effect of over 55% in size
How it was run: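 qHTS cell viability: PPARd-bla HEK293H; 17 h cpd, 37C; CellTiter-Glo, luminescence at 30 min RT.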

[2] = qHTS assay to identify small molecule antagonists of the peroxisome proliferator-activated receptor delta (PPARd) signaling pathway - cell viability counter screen (AID 743213); also: nearly all actives have a fitted effect of over 50% in size
How it was run: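 Agonist-stimulated (L165041, 300 nM final) HEK293H PPARd UAS-bla cells are exposed to compounds for 17 h at 37 C, and ATP-based luminescence (CellTiter-Glo) from the same wells reports cytotoxicity.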

[3] = qHTS assay to identify small molecule agonists of the farnesoid-X-receptor (FXR) signaling pathway - cell viability counter screen (AID 743218); also: nearly all actives have a fitted effect of over 45% in size
How it was run: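 Luminescence from CellTiter-Glo, read after 30 min at RT, reports viability of GeneBLAzer FXR-UAS-bla HEK 293T cells treated 16 h with compounds in the wells used for the beta-lactamase reporter.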

[4] = qHTS assay to identify small molecule antagonists of the farnesoid-X-receptor (FXR) signaling pathway - cell viability counter screen (AID 743221; active = well fitted cell-killing curve with a large enough effect in the repeat runs, not every such curve was filed as active; also: nearly all actives have a fitted effect of over 50% in size)
How it was run: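 After a 5 h settling period, FXR-bla HEK 293T cells receive compound and chenodeoxycholic acid (50 uM final) and incubate 16 h at 37 C; CellTiter-Glo luminescence, read after 30 min at room temperature, reports cell viability.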

[5] = target: Vitamin D3 receptor (Homo sapiens) (UniProt P11473); test: qHTS assay to identify small molecule agonists of the vitamin D receptor (VDR) signaling pathway (AID 743222; calls by dose curve)
How it was run: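 Beta-lactamase reporter readout (LiveBLAzer B/G FRET, 2 h RT) in VDR-bla cells after 16 h compound treatment at 37C, 5% CO2; cells pre-incubated 4 h before pin transfer of DMSO solutions.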

[6] = target: Vitamin D3 receptor (Homo sapiens) (UniProt P11473); test: qHTS assay to identify small molecule antagonists of the vitamin D receptor (VDR) signaling pathway (AID 743223; active = well fitted inhibition curve with a large enough effect in the signal ratio in the repeat runs, not every such curve was filed as active; the % refers to the signal ratio)
How it was run: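 Reporter line VDR-bla; stimulus 1alpha,25-(OH)2 vitamin D3, 3 nM final; compound co-addition, 16 h 37C/5% CO2; LiveBLAzer B/G substrate 2 h RT; fluorescence intensity.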

[7] = qHTS assay to identify small molecule agonists of the vitamin D receptor (VDR) signaling pathway - cell viability counter screen (AID 743224); also: series mostly up to about 63 µM; nearly all actives have a fitted effect of over 50% in size
How it was run: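 Cytotoxicity counter screen: VDR-bla cells, 16 h compound exposure at 37C, 5% CO2; CellTiter-Glo luminescence, 30 min RT, same wells as bla read.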

[8] = qHTS assay to identify small molecule antagonists of the vitamin D receptor (VDR) signaling pathway - cell viability counter screen (AID 743225); also: nearly all actives have a fitted effect of over 50% in size
How it was run: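 Parallel cytotoxicity test: VDR-UAS-bla HEK 293T, 3 nM (final) 1-alpha,25-dihydroxyvitamin D3 with test compound, 16 h, 37C. Endpoint is CellTiter-Glo luminescence in the same wells.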

[9] = qHTS assay to identify small molecule agonists of the NFkB signaling pathway - cell viability counter screen (AID 1159515; calls by dose curve; also: series mostly up to about 61 µM; nearly all actives have a fitted effect of over 55% in size)
How it was run: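 ME-180 NFkB-bla cells, 2,000/well; overnight attach; compound 5 hr, 37 C/5% CO2; LiveBLAzer substrate 1.5 hr RT; then CellTiter-Glo in same wells, 30 min RT, luminescence read.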

[10] = qHTS assay to identify small molecule agonists of the endoplasmic reticulum stress response signaling pathway (AID 1159516; active = well fitted activation curve with a large enough effect in the signal ratio in the repeat runs, not every such curve was filed as active; the % refers to the signal ratio; also: potency is read from the fitted curve at half-maximal effect)
How it was run: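 HeLa ESRE-bla reporter line; cpd 5 h, 37 C/5% CO2; LiveBLAzer B/G FRET substrate 2 h RT; ex 405, em 460/530 nm.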

[11] = qHTS assay to identify small molecule agonists of the endoplasmic reticulum stress response signaling pathway - cell viability counter screen (AID 1159517; calls by dose curve)
How it was run: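 Steps: seed 1,500 ESRE-bla HeLa cells per well; incubate overnight at 37 C, 5% CO2; add compounds in DMSO for 5 hr; run FRET substrate 2 hr RT; add CellTiter-Glo, wait 30 min, read luminescence.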

[12] = qHTS assay to identify small molecule antagonists of the retinoid-related orphan receptor gamma (ROR-gamma) signaling pathway - cell viability counter screen (AID 1159520); also: nearly all actives have a fitted effect of over 50% in size
How it was run: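 Tet-on ROR gamma CHO cells were given compounds for 2 hr, then doxycycline hyclate at 1 uM final, and incubated 16 hr at 37 C. Viability was measured as ATP content by CellTiter-Glo luminescence.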

[13] = target: Nuclear receptor ROR-gamma (Homo sapiens) (UniProt P51449); test: qHTS assay to identify small molecule antagonists of the retinoid-related orphan receptor gamma (ROR-gamma) signaling pathway (AID 1159521)
How it was run: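 Decreased RORE-driven luciferase luminescence indicates antagonism. Tet-on RORγ CHO cells received compound, then 1 uM final doxycycline 2 h later; signal read after 16 h incubation.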

[14] = qHTS assay to identify small molecule agonists of the AP-1 signaling pathway - cell viability counter screen (AID 1159525; calls by dose curve; also: nearly all actives have a fitted effect of over 55% in size)
How it was run: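 Same-well cytotoxicity counter screen of the Tox21 10K library in ME-180 cells. The readout is ATP-dependent luminescence after 5 h compound treatment. Data are normalised to DMSO and tetra n-octyl ammonium bromide controls.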

[15] = qHTS assay to identify small molecule agonists of the AP-1 signaling pathway (AID 1159526; calls by dose curve)
[16] = target: Retinoic acid receptor RXR-alpha (Homo sapiens) (UniProt P19793); test: qHTS assay to identify small molecule agonists of the RXR signaling pathway (AID 1159527; calls by dose curve; also: nearly all actives have a fitted effect of over 35% in size; also: potency is read from the fitted curve at half-maximal effect)
How it was run: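 16 hr incubation of compound-treated RXR-alpha-UAS-bla HEK 293T cells (2% charcoal-stripped FBS, 37 C) preceded a 2 hr room-temperature LiveBLAzer FRET substrate step and blue/green fluorescence measurement.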

[17] = qHTS assay to identify small molecule agonists of the RXR signaling pathway - cell viability counter screen (AID 1159529)
How it was run: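 In this parallel viability measure, GeneBLAzer RXR-alpha HEK 293T cells (2% charcoal-stripped FBS) were given a 5 hr preincubation, treated with compounds 16 hr at 37 C, and read by CellTiter-Glo luminescence.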

[18] = target: Peroxisome proliferator-activated receptor delta (Homo sapiens) (UniProt Q03181); test: qHTS assay to identify small molecule agonists of the peroxisome proliferator-activated receptor delta (PPARd) signaling pathway (AID 743212; calls by dose curve; also: potency is read from the fitted curve at half-maximal effect)
How it was run: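 Read-out: beta-lactamase FRET fluorescence after 2 h room-temperature incubation with LiveBLAzer B/G substrate. Cells were HEK293H carrying a UAS-bla reporter for PPARd, treated at 37 C with DMSO-dissolved compounds.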

[19] = target: Peroxisome proliferator-activated receptor delta (Homo sapiens) (UniProt Q03181); test: qHTS assay to identify small molecule antagonists of the peroxisome proliferator-activated receptor delta (PPARd) signaling pathway (AID 743215; active = well fitted inhibition curve with a large enough effect in the signal ratio in the repeat runs, not every such curve was filed as active; the % refers to the signal ratio; also: series mostly up to about 62 µM)
How it was run: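 HEK293H GeneBLAzer PPARd UAS-bla reporter cells; cpd + L165041 300 nM final, 17 h 37 C; LiveBLAzer B/G FRET substrate 2 h RT; fluorescence intensity read-out. Antagonist mode.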

[20] = target: Bile acid receptor (Homo sapiens) (UniProt Q96RI1); test: qHTS assay to identify small molecule antagonists of the farnesoid-X-receptor (FXR) signaling pathway (AID 743217; active = well fitted inhibition curve with a large enough effect in the signal ratio in the repeat runs, not every such curve was filed as active; the % refers to the signal ratio)
How it was run: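 Read-out: beta-lactamase FRET fluorescence (LiveBLAzer B/G substrate, 2 h, room temperature) in GeneBLAzer FXR-UAS-bla HEK 293T cells. Compounds were co-dosed with 50 uM chenodeoxycholic acid (final) and incubated 16 h at 37 °C.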

Retinoic acid receptor RXR-alpha (Homo sapiens), sequence (P19793 whole entry, looked up): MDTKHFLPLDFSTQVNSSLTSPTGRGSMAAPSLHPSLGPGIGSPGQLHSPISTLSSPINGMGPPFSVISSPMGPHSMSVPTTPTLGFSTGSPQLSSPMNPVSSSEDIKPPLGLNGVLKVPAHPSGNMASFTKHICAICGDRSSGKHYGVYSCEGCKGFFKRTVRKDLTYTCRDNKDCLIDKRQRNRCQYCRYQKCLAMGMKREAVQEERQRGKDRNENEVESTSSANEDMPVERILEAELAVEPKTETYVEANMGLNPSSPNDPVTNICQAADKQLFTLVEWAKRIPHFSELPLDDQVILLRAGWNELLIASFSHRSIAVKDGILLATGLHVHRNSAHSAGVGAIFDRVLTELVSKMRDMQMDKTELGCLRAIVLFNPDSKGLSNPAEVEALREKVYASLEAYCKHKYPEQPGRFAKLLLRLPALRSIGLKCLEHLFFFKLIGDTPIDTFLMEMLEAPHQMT
Bile acid receptor (Homo sapiens), sequence (Q96RI1 whole entry, looked up): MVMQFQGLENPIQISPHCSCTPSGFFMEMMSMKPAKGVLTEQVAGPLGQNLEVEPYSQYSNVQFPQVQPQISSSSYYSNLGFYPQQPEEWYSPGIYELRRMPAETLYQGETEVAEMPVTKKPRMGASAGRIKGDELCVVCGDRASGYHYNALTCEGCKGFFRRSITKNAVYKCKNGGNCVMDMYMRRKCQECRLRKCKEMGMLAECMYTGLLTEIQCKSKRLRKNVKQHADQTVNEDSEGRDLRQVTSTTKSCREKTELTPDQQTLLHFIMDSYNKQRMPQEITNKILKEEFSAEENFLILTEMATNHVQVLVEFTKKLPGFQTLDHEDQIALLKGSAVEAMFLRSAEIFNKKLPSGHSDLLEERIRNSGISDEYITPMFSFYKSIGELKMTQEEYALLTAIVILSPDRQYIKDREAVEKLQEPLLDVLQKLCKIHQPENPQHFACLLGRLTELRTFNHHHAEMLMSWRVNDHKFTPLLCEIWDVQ
Peroxisome proliferator-activated receptor delta (Homo sapiens), sequence (Q03181 whole entry, looked up): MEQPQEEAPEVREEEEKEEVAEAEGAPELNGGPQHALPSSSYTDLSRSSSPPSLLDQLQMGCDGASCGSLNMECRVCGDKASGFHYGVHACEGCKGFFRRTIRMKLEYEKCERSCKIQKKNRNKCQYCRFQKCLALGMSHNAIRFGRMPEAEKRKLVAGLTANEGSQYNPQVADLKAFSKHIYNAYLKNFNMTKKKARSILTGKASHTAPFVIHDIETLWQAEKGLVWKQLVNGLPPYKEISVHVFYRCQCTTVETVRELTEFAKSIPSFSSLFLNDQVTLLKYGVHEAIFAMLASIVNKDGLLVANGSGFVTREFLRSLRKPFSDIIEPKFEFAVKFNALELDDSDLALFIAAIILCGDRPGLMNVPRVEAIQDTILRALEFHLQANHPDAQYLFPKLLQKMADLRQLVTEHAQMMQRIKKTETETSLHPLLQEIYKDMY
Vitamin D3 receptor (Homo sapiens), sequence (P11473 whole entry, looked up): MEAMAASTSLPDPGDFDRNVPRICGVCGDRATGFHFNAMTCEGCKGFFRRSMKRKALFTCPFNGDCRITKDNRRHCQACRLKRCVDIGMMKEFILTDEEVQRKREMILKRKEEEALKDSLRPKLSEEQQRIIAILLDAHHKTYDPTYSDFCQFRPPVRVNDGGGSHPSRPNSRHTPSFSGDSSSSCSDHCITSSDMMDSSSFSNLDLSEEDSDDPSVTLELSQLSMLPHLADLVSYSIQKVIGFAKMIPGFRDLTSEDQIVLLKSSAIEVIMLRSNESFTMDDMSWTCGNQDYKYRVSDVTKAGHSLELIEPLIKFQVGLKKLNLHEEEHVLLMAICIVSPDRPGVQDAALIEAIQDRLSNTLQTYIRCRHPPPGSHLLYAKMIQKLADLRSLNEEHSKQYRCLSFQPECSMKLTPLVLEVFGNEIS

Row | Structure (SMILES) | Potency [1] | Potency [2] | Potency [3] | Potency [4] | outcome [5] | Potency [6] | Potency [7] | Potency [8] | Potency [9] | Potency [10] | Potency [11] | Potency [12] | Potency [13] | Potency [14] | outcome [15] | Potency [16] | Potency [17] | Potency [18] | Potency [19] | Potency [20]
1 | Cc1ccncc1 | inactive | inactive | inactive | inactive | inactive | inactive | inactive | inactive | inactive | inactive | inactive | inactive | inactive | inactive | inactive | inactive | inactive |  |  | 
2 | Clc1cccc(Cl)c1NC1=NCCN1 | inactive | inactive | inactive | inactive | inactive | inactive | inactive | inactive | inactive | inactive | inactive | inactive | inactive | inactive | inactive | inactive | inactive |  |  | 
3 | CC(COCC(C)OC(=O)c1ccccc1)OC(=O)c1ccccc1 (stereo unspecified) | inactive | inactive | inactive | inactive | inactive | inactive | inactive | inactive | inactive | inactive | inactive | inactive | inactive | inactive | inactive |  | inactive | inactive | inactive | inactive
4 | CCCCCCCC(=O)O | inactive | inactive | inactive | inactive | inactive | inactive | inactive | inactive | inactive | inactive | inactive | inactive | inactive | inactive | inactive | inactive | inactive |  |  | 
5 | C=C1C[C@]23C[C@@]1(O)CC[C@H]2[C@@]12C=C[C@H](O)[C@@](C)(C(=O)O1)[C@H]2[C@@H]3C(=O)O | inactive | inactive | inactive | inactive | inactive | inactive | inactive | inactive | inactive | inactive | inactive | inactive | inactive |  | inactive | inactive | inactive | inactive | inactive | inactive
6 | CC/C=C(\C(=O)N[C@@H]1C(=O)N2C(C(=O)OCOC(=O)C(C)(C)C)=C(COC(N)=O)CS[C@H]12)c1csc(N)n1 | inactive | inactive | inactive | inactive | inactive | inactive | inactive | inactive | inactive | inactive | inactive | inactive | inactive | inactive | inactive | inactive | inactive |  |  | 
7 | NC1CCCCC1N (stereo unspecified) | inactive | inactive | inactive | inactive | inactive | inactive | inactive | inactive | inactive | inactive | inactive | inactive | inactive | inactive | inactive | inactive | inactive |  |  | inactive
8 | Nc1nc(N)c2nc(-c3ccccc3)c(N)nc2n1 | inactive | inactive | inactive | inactive |  |  | inactive | inactive | inactive | 49 µM (active) and 21.3 µM (active) | inactive | inactive | inactive | inactive |  | 19 µM (active) | inactive | 24.5 µM (active) and 23.7 µM (active) |  | 
9 | O=Cc1ccc(CO)o1 | inactive | inactive | inactive | inactive | inactive | inactive | inactive | inactive | inactive | inactive | inactive | inactive | inactive | inactive | inactive | inactive | inactive |  |  | inactive
10 | CC(=O)OCCC(C)C | inactive | inactive | inactive | inactive |  |  | inactive | inactive | inactive | inactive | inactive | inactive | inactive | inactive | inactive | inactive | inactive | inactive | inactive | 
11 | O=c1n(CCCN2CCN(c3cccc(Cl)c3)CC2)nc2ccccn12 | inactive | inactive | inactive | inactive |  |  | inactive | inactive | inactive | inactive | inactive | inactive | inactive | inactive | inactive | inactive | inactive |  |  | 
12 | CCCOC(=O)NCCCN(C)C | inactive | inactive | inactive | inactive | inactive | inactive | inactive | inactive | inactive | inactive | inactive | inactive | inactive | inactive | inactive | 21.9 µM (active) and inactive | inactive |  |  | 
